This is part of a sample that, as a whole, favours compounds with a hit. Of some 79,000 tested, about 15% had one in any assay. Activity calls are given as the source filed them. No stated cut-off is given here; in the data, active means growth inhibition above about 70%; inactive means the rest.
Key:
[1] = NCI Yeast Anticancer Drug Screen. Data for the rad52 strain (AID 147);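 further: 0% = growth of vehicle-treated control cultures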; conditions: S. cerevisiae rad52 mutant growth inhibition, hits give high values
In short: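 Genetically altered yeast (DNA damage repair defect) treated with compound; inhibition calculated relative to vehicle.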

[2] = NCI Yeast Anticancer Drug Screen. Data for the wt1 strain (AID 149);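 further: 0% = growth of vehicle-treated wt1 cultures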; conditions: S. cerevisiae wt1 strain (SPY 50644) growth inhibition, hits give high values
In short: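 Measured: growth of wt1 yeast under compound versus vehicle treatment, reported as inhibition.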

[3] = NCI Yeast Anticancer Drug Screen. Data for the mgt1 strain (AID 153); conditions: S. cerevisiae mgt1 mutant growth inhibition, hits give high values
In short: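 Read-out: yeast growth inhibition vs vehicle control. Strain mgt1, drawn from a panel altered in DNA damage repair or cell cycle control.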

[4] = NCI Yeast Anticancer Drug Screen. Data for the rad50 strain (AID 155);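 further: 0% = growth of vehicle-only cultures of the same strain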; conditions: S. cerevisiae rad50 strain growth inhibition, hits give high values
In short: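 Growth of the mutant yeast was measured after compound exposure and referenced to vehicle-treated cultures.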

[5] = NCI Yeast Anticancer Drug Screen. Data for the mec2-1 strain (AID 157); conditions: S. cerevisiae mec2-1 strain, hits give high values
In short: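 Cells of the genetically defined mec2-1 yeast strain are incubated with test compound. Inhibition of growth is calculated against vehicle-treated controls.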

[6] = NCI Yeast Anticancer Drug Screen. Data for the rad14 strain (AID 159);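 further: 0% = growth of vehicle-treated control cultures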; conditions: S. cerevisiae rad14 strain growth inhibition, hits give high values
In short: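 Here, inhibition of yeast growth was measured after compound exposure, using a strain with a genetic defect in DNA damage repair and vehicle-treated cultures as the reference.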

[7] = NCI Yeast Anticancer Drug Screen. Data for the sgs1 mgt1 strain (AID 161);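 further: 0% = growth of cultures given vehicle only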; conditions: S. cerevisiae sgs1 mgt1 strain, hits give high values
In short: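 Mutant yeast exposed to compound; growth scored against vehicle-only wells.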

[8] = NCI Yeast Anticancer Drug Screen. Data for the CLN2oe strain (AID 163);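 further: 0% = growth of vehicle-only control cultures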; conditions: S. cerevisiae CLN2oe strain, hits give high values
In short: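 Strain altered in cell-cycle control, incubated with compound; growth compared to solvent-treated controls.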

[9] = NCI Yeast Anticancer Drug Screen. Data for the cln2 rad14 strain (AID 165);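 further: 0% = growth equal to vehicle treated cultures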; conditions: S. cerevisiae cln2 rad14 strain, hits give high values
In short: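 The screen exposed genetically defined yeast (cln2 rad14) to test compounds and scored growth inhibition relative to vehicle-treated controls.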

[10] = NCI Yeast Anticancer Drug Screen. Data for the wt2 strain (AID 169);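 further: 0% = growth of vehicle-treated yeast cultures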; conditions: S. cerevisiae wt2 strain growth inhibition, hits give high values
In short: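 Steps: yeast strain treated with compound; growth recorded; inhibition calculated relative to cultures given vehicle alone.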

[11] = NCI Yeast Anticancer Drug Screen. Data for the mlh1 strain (AID 171);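 further: 0% = growth of vehicle-treated control cultures of the same strain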; conditions: S. cerevisiae mlh1 strain growth inhibition, hits give high values
In short: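 Yeast screen: mutant strain plus compound, growth scored against vehicle control wells.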

[12] = NCI Yeast Anticancer Drug Screen. Data for the sgs1 strain (AID 173);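 further: 0% = growth of vehicle-only control cultures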; conditions: S. cerevisiae sgs1 mutant, hits give high values
In short: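 Inhibition of yeast growth served as the measure. The mutant strain was treated with each compound, and growth was normalised to cultures receiving vehicle alone.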

[13] = NCI Yeast Anticancer Drug Screen. Data for the mlh1 rad18 strain (AID 175); conditions: S. cerevisiae mlh1 rad18 strain growth inhibition, hits give high values
In short: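 Compound-treated yeast growth, normalised to vehicle controls. Strain bears defined DNA repair mutations.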

[14] = NCI Yeast Anticancer Drug Screen. Data for the rad18 strain (AID 177); conditions: S. cerevisiae rad18 mutant growth inhibition, hits give high values
In short: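 Inhibition values reflect reduced yeast growth compared with vehicle-treated controls, using a strain engineered with a DNA damage repair defect.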

[15] = at 5.0 µM (retest, dose inferred, filed as 0.5)
[16] = at 50.0 µM (retest, dose inferred, filed as 5.0)

Measured: growth inhibition

CCCCCCNCCCNc1c2cc(OC)ccc2nc2cccc([N+](=O)[O-])c12
active: [1]; at 11.0 µM 73% | [1]; at 33.0 µM 93% | [1]; at 100.0 µM 97% | [2]; at 100.0 µM 96% | [3]; at 33.0 µM 81% | [3]; at 100.0 µM 98% | [4]; at 33.0 µM 92% | [4]; [16] 97% | [4]; at 50.0 µM 94.6% | [4]; at 100.0 µM 96% | [5]; at 11.0 µM 73% | [5]; at 33.0 µM 94% | [5]; [16] 98% | [5]; at 50.0 µM 96.4% | [5]; at 100.0 µM 99% | [6]; at 11.0 µM 96% | [6]; at 33.0 µM 99% | [6]; at 100.0 µM 99% | [7]; [15] 88% | [7]; [16] 97% | [7]; at 50.0 µM 95.7% | [8]; at 100.0 µM 96% | [9]; [15] 77% | [9]; [16] 99% | [9]; at 50.0 µM 98.8% | [10]; at 33.0 µM 81% | [10]; at 100.0 µM 98% | [11]; at 33.0 µM 86% | [11]; at 100.0 µM 98% | [12]; at 11.0 µM 88% | [12]; at 33.0 µM 95% | [12]; at 100.0 µM 98% | [13]; [15] 73% | [13]; [16] 97% | [13]; at 50.0 µM 97.2% | [14]; at 1.2 µM 89% | [14]; at 3.7 µM 93% | [14]; at 11.0 µM 93% | [14]; at 33.0 µM 95% | [14]; at 100.0 µM 98%
inactive: [1]; at 1.2 µM 8% | [1]; at 3.7 µM 25% | [2]; at 1.2 µM 1% | [2]; at 3.7 µM 1% | [2]; at 11.0 µM 9% | [2]; at 33.0 µM 59% | [3]; at 1.2 µM 0% | [3]; at 3.7 µM 0% | [3]; at 11.0 µM 10% | [4]; at 1.2 µM 5% | [4]; at 3.7 µM 15% | [4]; [15] 35% | [4]; at 11.0 µM 66% | [5]; at 1.2 µM -1% | [5]; at 3.7 µM 4% | [5]; [15] 9% | [6]; at 1.2 µM 7% | [6]; at 3.7 µM 55% | [8]; at 1.2 µM -8% | [8]; at 3.7 µM -13% | [8]; at 11.0 µM -9% | [8]; at 33.0 µM 53% | [10]; at 1.2 µM 0% | [10]; at 3.7 µM 0% | [10]; at 11.0 µM 12% | [11]; at 1.2 µM 4% | [11]; at 3.7 µM 2% | [11]; at 11.0 µM 16% | [12]; at 1.2 µM 21% | [12]; at 3.7 µM 65%
